Assay results reported in PubChem BioAssay.
Inconclusive results are not listed. The source made the active and inactive calls.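 How the source made its calls, unless noted: active means percent response above 42, roughly 3 SD of non-fluorescent test compounds; inactive means the rest.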

Columns and labels:
[1] = yeast TOR pathway RPL19A-GFP modulators, primary screen, cell-based, S. cerevisiae, multiplex flow cytometry (AID 1862; in the data active means percent of DMSO control GFP below about 86%;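 further: lower values mimic rapamycin by blocking the RPL19A rise seen in DMSO cells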); conditions: S. cerevisiae RPL19A-GFP strain, flow cytometry fluorescence, 3 h; at 10 µM; stronger effect = lower value
[2] = modulators of MEP2-GFP levels in yeast, primary screen, S. cerevisiae, multiplex flow cytometry (AID 1867;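 active means GFP response, as percent of the DMSO control, above the screen-wide mean plus 3 SD, about 139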;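 further: median GFP channel fluorescence of barcode-gated MEP2-GFP cells measured by flow cytometry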); conditions: S. cerevisiae MEP2-GFP strain, 3 h, at 10 µM, stronger effect = higher value, 100% means same as DMSO wells
[3] = modulators of CIT2-GFP expression in yeast, primary screen, S. cerevisiae, GFP fusion, multiplex flow cytometry (AID 1870;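 active means percent response above a set limit, the screen-wide mean plus 3 SD, cut at about 130% in these data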;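 further: barcoded CIT2-GFP strain pooled with four other GFP strains with rapamycin as positive control; median GFP fluorescence per well over plate mean of DMSO wells so 100% = DMSO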); conditions: 3 h, at 10 µM, stronger effect = higher value
[4] = modulators of LAP4-GFP expression in yeast, primary screen, S. cerevisiae, multiplex flow cytometry (AID 1873;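 active means GFP signal, as percent of the solvent control, above the screen mean plus 3 SD, about 149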); conditions: 3 h, at 10 µM, stronger effect = higher value
[5] = modulators of AGP1-GFP expression in yeast TOR pathway, primary screen, cell-based, multiplex flow cytometry, S. cerevisiae (AID 1887;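 active means GFP signal above the screen-wide mean plus 3 SD, that is over about 124.5% of the solvent control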;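 further: AGP1-GFP fusion strain of S. cerevisiae within a five-strain barcoded multiplex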); conditions: 3 h, at 10 µM, stronger effect = higher value
[6] = inhibitors of CD8+ T cell-vesicle binding, pilot screen, LFA-1/ICAM-1 modulator project, MLPCN validation set, flow cytometry (AID 2523;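 active means response below a set limit, under 55% cells CD8-positive and vesicle-bound, and CD8 cells' 90th-percentile brightness under 279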;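 on vesicle binding response: mean PE anti-B7-1 fluorescence of CD8+ cells relative to row control; 100% = QL9-loaded vesicles with DMSO vehicle in the same plate row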); conditions: 2C mouse CD8+ T cells, at 7 µM, stronger effect = lower value; double positive events: measured here: CD8+/vesicle+ event percentage
[7] = target: Integrin beta-1 (Homo sapiens) + Integrin alpha-4 (Homo sapiens) (UniProt P13612+P05556); assay: inhibition of HUTS-21 binding to VLA-4, pilot screen, VLA-4 allosteric modulator project, U937 cells, HUTS-21 mAb, flow cytometry, validation set (AID 2674;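 active means inhibition above 50%, about 3 SD of the validation set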;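 further: antibody binding induced by the VLA-4 ligand LDV present at three times its Kd; 0% = LDV ligand with antibody and no compound and 100% = antibody without LDV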); conditions: HUTS-21 LIBS mAb binding, at 6.7 µM, stronger effect = higher value, binding induced by LDV ligand
[8] = superoxide lowering in aged yeast cells, pilot screen, validation compound set (AID 2706;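 active means superoxide response below 65% of plate, a cut near 3 SD across the whole screen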;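 further: yeast exposed to compound for one week at 30 degrees C before staining; 100% = mean of all compound wells on the same plate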); conditions: S. cerevisiae aging, superoxide DHE fluorescence; at 10 µM; stronger effect = lower value
[9] = target: Beta-adrenergic receptor kinase 1 (Homo sapiens) (UniProt P25098); assay: GRK2 binders displacing RNA aptamer, biochemical, validation, human GRK2, bead flow cytometry (AID 488806;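 active means aptamer binding inhibition above 30%, about 3 SD of noise from non-fluorescent compounds; inactive means inhibition at or below 30%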); conditions: bead-bound GRK2, FAM-aptamer displacement, at 10 µM, stronger effect = higher value
[10] = target: Beta-2 adrenergic receptor (Homo sapiens) (UniProt P07550); assay: beta2AR agonists driving receptor internalization, pilot screen, cell-based, FAP fluorogen, flow cytometry, validation set (AID 504459); conditions: Am2.2-beta2AR cells, FAP surface receptor flow cytometry; at 10 µM; stronger effect = higher value;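 further: agonist-driven loss of surface beta2AR via internalization measured by FAP dye flow cytometry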
[11] = target: AP-2 complex subunit beta (Homo sapiens) (UniProt P63010); assay: inhibitors of arrestin peptide binding to AP2, pilot screen, biochemical, validation set, GST-AP2 beads, flow cytometry (AID 504541;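 active means inhibition above 54%, about 3 SD of non-fluorescent compounds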;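 further: AP2 carries R879A mutation and is captured from E. coli lysate; bead-bound FITC arrestin peptide fluorescence measuring arrestin peptide binding to AP2; 0% = DMSO wells and 100% = excess unlabeled arrestin peptide control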); conditions: FITC arrestin peptide, at 10 µM, stronger effect = higher value, AP2 beta2 appendage fragment, R879A mutant
[12] = yeast V-ATPase proton transport modulators, S. cerevisiae, pHLuorin, HTS validation (AID 504600; in the data active means response above about 15%;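 further: plate controls were DMSO for no effect and reference compound for full effect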); conditions: S. cerevisiae pHLuorin cytosolic pH, at 10 µM, stronger effect = higher value
[13] = tested on: anti-desmoglein-3 scFv antibody binding to human DSG3; assay: inhibitors of anti-DSG3 scFv binding to DSG3, pilot screen, biochemical, validation compound set, bead-based, flow cytometry (AID 588368;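 active means binding below the plate cutoff, the plate median minus 3 SD, with a reading above zero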;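 further: signal is the median channel fluorescence of bead-bound GFP antibody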); conditions: Protein G beads, DSG3-Fc, scFv-GFP binding, at 10 µM, stronger effect = lower value
[14] = inhibitors of fungal efflux pumps CDR1, CDR2, MDR1, pilot screen, validation compound set, multiplex, phenotypic (AID 588506;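 active means efflux inhibition above 0.42, the validation set average plus 4 SD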;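 further: Nile Red retained in cells so higher fluorescence means more efflux inhibition; 0 = negative control wells and 1 = enniatin B 25 µM full block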); conditions: S. cerevisiae pump-expressing triplex, Nile Red efflux flow cytometry; at 10 µM; stronger effect = higher value; the pumps come from Candida albicans
[15] = target: ATP-binding cassette sub-family B member 6 (Homo sapiens) (UniProt Q9NP58); assay: ABCB6 transporter inhibitors, pilot screen, K562-ABCB6 cells, flow cytometry, validation set (AID 588550;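 active means inhibition above the screen-wide mean plus 3 SD, about 51%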;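 further: 0% = DMSO wells and 100% = benzethonium chloride 70 µM positive control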); conditions: K562-ABCB6 porphyrin accumulation, 1 h, at 10 µM, stronger effect = higher value
[16] = promoters of myeloid differentiation in arrested cells, primary screen, cell-based, GFP/MAC1 double positive, flow cytometry, validation set (AID 588685;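 active means differentiation response of at least 50%, scaled between solvent and reference control, from cells with both markers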;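 further: compound exposure lasts four days before antibody staining and flow analysis; 0% = DMSO wells and 100% = 5 µM fulvestrant positive control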); conditions: ER-HoxA9 marrow cells, stronger effect = higher value, normalized: vehicle 0, fulvestrant 100

Sequence of AP-2 complex subunit beta (Homo sapiens) (P63010 whole entry, looked up, the tested form may be a part, one chain of several): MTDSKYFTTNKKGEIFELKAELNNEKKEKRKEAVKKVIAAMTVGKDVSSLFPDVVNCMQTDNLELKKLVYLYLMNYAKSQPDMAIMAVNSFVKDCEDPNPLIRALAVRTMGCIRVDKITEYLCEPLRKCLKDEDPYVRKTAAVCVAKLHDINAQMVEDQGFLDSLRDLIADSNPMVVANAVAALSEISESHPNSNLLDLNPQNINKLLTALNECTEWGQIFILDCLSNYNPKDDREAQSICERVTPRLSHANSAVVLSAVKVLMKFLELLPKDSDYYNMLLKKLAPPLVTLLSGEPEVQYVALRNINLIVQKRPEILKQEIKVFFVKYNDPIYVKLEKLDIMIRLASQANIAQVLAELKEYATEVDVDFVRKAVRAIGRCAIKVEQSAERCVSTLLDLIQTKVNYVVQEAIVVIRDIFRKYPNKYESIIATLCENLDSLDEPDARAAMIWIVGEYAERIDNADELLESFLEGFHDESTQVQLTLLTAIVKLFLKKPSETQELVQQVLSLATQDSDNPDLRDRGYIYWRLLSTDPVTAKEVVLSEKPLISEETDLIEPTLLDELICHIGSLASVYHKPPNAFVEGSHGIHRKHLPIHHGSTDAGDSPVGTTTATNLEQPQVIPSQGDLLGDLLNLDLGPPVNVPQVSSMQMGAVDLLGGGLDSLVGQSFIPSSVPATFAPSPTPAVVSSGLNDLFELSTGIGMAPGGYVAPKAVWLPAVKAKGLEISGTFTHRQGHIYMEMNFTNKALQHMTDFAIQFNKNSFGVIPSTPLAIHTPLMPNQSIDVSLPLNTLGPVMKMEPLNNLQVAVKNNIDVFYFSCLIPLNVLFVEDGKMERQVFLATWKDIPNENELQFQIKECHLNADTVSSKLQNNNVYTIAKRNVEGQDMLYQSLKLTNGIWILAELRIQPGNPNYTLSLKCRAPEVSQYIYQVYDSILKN
Sequence of Integrin beta-1 (Homo sapiens) + Integrin alpha-4 (Homo sapiens) (P05556 whole entry, looked up): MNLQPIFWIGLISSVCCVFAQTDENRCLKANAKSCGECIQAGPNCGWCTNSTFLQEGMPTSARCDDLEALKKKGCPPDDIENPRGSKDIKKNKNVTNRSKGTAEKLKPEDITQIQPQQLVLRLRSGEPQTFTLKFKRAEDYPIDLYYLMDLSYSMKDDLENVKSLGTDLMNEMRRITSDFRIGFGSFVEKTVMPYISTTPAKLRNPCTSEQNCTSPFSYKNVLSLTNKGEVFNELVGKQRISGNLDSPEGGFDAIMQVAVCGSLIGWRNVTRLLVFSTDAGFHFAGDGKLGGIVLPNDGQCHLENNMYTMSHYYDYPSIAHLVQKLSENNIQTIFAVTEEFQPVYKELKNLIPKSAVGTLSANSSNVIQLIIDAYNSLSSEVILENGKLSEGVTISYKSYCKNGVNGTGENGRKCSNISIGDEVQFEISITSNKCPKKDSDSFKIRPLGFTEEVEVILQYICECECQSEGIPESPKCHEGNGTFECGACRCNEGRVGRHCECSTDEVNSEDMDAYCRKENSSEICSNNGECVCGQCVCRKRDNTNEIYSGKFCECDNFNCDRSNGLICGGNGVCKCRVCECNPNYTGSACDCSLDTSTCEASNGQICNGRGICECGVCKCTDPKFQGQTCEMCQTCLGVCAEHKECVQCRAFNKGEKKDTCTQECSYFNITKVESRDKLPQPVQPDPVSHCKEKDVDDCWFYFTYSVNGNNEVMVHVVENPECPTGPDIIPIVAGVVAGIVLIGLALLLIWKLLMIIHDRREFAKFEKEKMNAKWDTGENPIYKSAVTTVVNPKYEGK
Sequence of Integrin beta-1 (Homo sapiens) + Integrin alpha-4 (Homo sapiens) (P13612 whole entry, looked up): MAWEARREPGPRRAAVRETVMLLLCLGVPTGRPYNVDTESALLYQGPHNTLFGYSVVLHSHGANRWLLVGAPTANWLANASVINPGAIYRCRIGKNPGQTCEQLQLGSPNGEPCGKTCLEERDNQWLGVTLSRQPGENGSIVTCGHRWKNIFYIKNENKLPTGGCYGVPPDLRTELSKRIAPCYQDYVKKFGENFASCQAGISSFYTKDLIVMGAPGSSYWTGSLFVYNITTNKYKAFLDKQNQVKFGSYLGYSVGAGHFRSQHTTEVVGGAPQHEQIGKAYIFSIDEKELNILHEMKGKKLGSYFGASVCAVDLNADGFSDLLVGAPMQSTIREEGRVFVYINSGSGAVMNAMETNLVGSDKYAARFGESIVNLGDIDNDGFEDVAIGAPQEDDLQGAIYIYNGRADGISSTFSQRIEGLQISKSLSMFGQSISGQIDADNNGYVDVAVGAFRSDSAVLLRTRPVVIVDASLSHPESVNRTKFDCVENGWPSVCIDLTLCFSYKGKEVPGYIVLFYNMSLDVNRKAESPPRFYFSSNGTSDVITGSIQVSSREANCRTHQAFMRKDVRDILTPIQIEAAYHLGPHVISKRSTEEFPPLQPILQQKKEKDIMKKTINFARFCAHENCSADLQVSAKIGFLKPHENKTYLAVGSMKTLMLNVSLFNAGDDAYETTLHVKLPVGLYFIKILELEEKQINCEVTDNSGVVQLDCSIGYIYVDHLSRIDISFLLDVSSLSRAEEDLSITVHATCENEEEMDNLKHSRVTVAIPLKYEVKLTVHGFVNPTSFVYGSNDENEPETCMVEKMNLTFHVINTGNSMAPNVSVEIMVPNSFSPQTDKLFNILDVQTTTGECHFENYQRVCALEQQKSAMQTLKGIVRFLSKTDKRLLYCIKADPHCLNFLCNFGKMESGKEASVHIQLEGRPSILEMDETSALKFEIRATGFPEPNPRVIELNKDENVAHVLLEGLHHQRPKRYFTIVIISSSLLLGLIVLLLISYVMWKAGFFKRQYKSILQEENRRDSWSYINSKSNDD
Sequence of ATP-binding cassette sub-family B member 6 (Homo sapiens) (Q9NP58 whole entry, looked up): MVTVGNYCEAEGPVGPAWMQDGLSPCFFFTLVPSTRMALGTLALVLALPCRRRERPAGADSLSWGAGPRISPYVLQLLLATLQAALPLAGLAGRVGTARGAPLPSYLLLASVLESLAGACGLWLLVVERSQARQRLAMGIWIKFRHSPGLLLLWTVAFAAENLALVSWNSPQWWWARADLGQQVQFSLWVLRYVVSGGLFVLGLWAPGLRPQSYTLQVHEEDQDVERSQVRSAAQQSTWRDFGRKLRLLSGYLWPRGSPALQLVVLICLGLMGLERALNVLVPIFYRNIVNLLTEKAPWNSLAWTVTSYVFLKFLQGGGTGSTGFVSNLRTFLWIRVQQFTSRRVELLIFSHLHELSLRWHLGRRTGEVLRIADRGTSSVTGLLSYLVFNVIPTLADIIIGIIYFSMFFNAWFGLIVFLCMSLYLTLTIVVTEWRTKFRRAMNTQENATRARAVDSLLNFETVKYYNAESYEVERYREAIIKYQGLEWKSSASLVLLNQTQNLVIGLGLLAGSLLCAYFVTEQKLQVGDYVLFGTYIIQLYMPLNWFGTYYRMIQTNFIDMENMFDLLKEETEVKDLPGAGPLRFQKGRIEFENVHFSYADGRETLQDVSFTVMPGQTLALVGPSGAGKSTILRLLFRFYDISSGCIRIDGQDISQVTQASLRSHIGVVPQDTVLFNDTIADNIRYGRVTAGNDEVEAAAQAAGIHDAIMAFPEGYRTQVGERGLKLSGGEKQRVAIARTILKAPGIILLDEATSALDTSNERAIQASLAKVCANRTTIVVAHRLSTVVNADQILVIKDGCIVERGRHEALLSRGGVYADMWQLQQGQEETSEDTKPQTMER
Sequence of Beta-2 adrenergic receptor (Homo sapiens) (P07550 whole entry, looked up): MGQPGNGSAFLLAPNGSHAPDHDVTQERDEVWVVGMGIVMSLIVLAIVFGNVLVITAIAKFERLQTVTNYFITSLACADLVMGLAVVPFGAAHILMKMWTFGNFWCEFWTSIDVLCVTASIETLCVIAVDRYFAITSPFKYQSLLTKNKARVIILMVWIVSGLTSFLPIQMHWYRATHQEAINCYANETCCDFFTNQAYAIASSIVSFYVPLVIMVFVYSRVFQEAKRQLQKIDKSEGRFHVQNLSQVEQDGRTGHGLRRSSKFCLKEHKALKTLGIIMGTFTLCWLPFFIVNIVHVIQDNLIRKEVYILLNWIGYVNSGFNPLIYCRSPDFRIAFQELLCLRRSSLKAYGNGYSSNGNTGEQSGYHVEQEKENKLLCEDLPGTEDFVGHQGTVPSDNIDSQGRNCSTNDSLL
Sequence of Beta-adrenergic receptor kinase 1 (Homo sapiens) (P25098 whole entry, looked up): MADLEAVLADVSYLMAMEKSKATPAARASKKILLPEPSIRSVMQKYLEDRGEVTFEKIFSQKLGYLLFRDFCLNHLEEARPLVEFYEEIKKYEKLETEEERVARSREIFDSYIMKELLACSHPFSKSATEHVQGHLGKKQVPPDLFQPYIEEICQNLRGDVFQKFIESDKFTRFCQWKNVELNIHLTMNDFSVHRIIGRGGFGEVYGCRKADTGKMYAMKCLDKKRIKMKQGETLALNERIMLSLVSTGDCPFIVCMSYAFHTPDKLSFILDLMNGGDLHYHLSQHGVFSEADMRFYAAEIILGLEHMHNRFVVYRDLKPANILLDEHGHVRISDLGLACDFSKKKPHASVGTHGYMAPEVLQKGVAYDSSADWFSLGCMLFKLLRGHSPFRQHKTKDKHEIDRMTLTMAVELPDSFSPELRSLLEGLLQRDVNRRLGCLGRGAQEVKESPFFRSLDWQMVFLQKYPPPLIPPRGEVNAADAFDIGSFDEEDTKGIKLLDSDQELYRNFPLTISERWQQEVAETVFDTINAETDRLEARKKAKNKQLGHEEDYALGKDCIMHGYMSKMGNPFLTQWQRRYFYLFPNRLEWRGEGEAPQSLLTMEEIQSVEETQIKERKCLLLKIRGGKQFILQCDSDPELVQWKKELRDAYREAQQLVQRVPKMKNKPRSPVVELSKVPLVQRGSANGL

Row | SMILES | percent of DMSO control GFP [1] | GFP response vs DMSO [2] | percent response of DMSO control [3] | GFP response vs DMSO [4] | GFP response, % of DMSO [5] | double positive events [6] | vesicle binding response [6] | inhibition [7] | superoxide response (% of plate) [8] | aptamer binding inhibition [9] | response [10] | inhibition [11] | response [12] | binding (% of control) [13] | efflux inhibition (fraction of control) [14] | inhibition [15] | differentiation response [16]
1 | COC(=O)C1[C@H]2C(=O)N(Cc3cccs3)C[C@]23C=C[C@H]1O3 (stereo not given in full) | 105% (inactive) | 90.9% (inactive) | 105% (inactive) | 80.2% (inactive) | 99.5% (inactive) | 58.4% | 194% (inactive) | 28.6% (inactive) | 98.1% (inactive) | 2% (inactive) | -4.45% (inactive) | -9.57% (inactive) | 2.19% (inactive) | 95% (inactive) | 0.3 (inactive) | 6% (inactive) | 14.9% (inactive)
2 | CC(=O)OC(C)C[N+](C)(C)C (stereo not given) | 103% (inactive) | 102% (inactive) | 96.4% (inactive) | 115% (inactive) | 124% (inactive) | 65.5% | 191% (inactive) | -7.08% (inactive) | 86.6% (inactive) | 5% (inactive) | -16.2% (inactive) | -17.2% (inactive) | 0.37% (inactive) | 107% (inactive) | 0 (inactive) | 6% (inactive) | 6.83% (inactive)
3 | CCOc1ccc2nc(N/C(N)=N/S(C)(=O)=O)nc(C)c2c1 | 90.6% (inactive) | 132% (inactive) | 107% (inactive) | 84.7% (inactive) | 93.8% (inactive) | 67.9% | 174% (inactive) | -3.24% (inactive) | 98.7% (inactive) | 3% (inactive) | -5.51% (inactive) | 35.3% (inactive) | -5.13% (inactive) | 95% (inactive) | 0.05 (inactive) | 0% (inactive) | 3.28% (inactive)
4 | O=C(O)c1ccc(C(=O)C(=O)c2ccccc2)cc1 | 104% (inactive) | 98.3% (inactive) | 109% (inactive) | 101% (inactive) | 102% (inactive) | 65.4% | 304% (inactive) | -17.1% (inactive) | 110% (inactive) | 3% (inactive) | 4.67% (inactive) | 1.48% (inactive) | 0.41% (inactive) | 96.6% (inactive) | -0.01 (inactive) | -10% (inactive) | -6.6% (inactive)
5 | S=C(NCCOCCOCCNC(=S)Nc1ccccc1)Nc1ccccc1 | 98.6% (inactive) | 103% (inactive) | 86.3% (inactive) | 108% (inactive) | 97.4% (inactive) | 64.8% | 250% (inactive) | -22.3% (inactive) | 134% (inactive) | 3% (inactive) | 2.38% (inactive) | -17% (inactive) | 6.24% (inactive) | 99.9% (inactive) | 0.55 (active) | 4% (inactive) | 5.6% (inactive)
6 | CC(=O)Nc1nnc(S(N)(=O)=O)s1 | 102% (inactive) | 95.1% (inactive) | 116% (inactive) | 88.1% (inactive) | 102% (inactive) | 62.4% | 1080% (inactive) | 17.2% (inactive) | 111% (inactive) | 5% (inactive) | -4.02% (inactive) | -5.06% (inactive) | 0.12% (inactive) | 102% (inactive) | 0.05 (inactive) | 16% (inactive) | 6.11% (inactive)
7 | COc1cc(C(=O)Nc2ccc(N(C)C)cc2)c([N+](=O)[O-])cc1OC | 100% (inactive) | 104% (inactive) | 101% (inactive) | 104% (inactive) | 98.6% (inactive) | 63.5% | 224% (inactive) | -3.57% (inactive) | 101% (inactive) | 4% (inactive) | -1.8% (inactive) | 2.96% (inactive) | 0.28% (inactive) | 93.2% (inactive) | -0.2 (inactive) | 7% (inactive) | 4.15% (inactive)
8 | Cc1ccc2nc(NC3=NC(CC(=O)O)C(=O)N3)nc(C)c2c1 (stereo not given) | 105% (inactive) | 100% (inactive) | 106% (inactive) | 93.3% (inactive) | 106% (inactive) | 65.9% | 214% (inactive) | 0.58% (inactive) | 96.2% (inactive) | 2% (inactive) | -2.27% (inactive) | 8.29% (inactive) | 2.1% (inactive) | 96.1% (inactive) | 0.36 (inactive) | 6% (inactive) | 9.04% (inactive)
9 | CC1(C)C(=O)OC(c2cccs2)C2(CCCCC2)C1=O (stereo not given) | 99.2% (inactive) | 108% (inactive) | 96.6% (inactive) | 105% (inactive) | 97.5% (inactive) | 61.1% | 228% (inactive) | -18.1% (inactive) | 109% (inactive) | 0% (inactive) | 3.42% (inactive) | 44.8% (inactive) | -2.62% (inactive) | 97.4% (inactive) | -0.01 (inactive) | 2% (inactive) | 53% (active)
10 | COc1ccc(-c2nc3c(=O)n(C)c(=O)[nH]c3n2CCc2ccccc2)cc1 | 111% (inactive) | 103% (inactive) | 115% (inactive) | 93.1% (inactive) | 104% (inactive) | 64% | 232% (inactive) | 13.2% (inactive) | 107% (inactive) | 0% (inactive) | 12.6% (inactive) | -0.08% (inactive) | -6.09% (inactive) | 99.3% (inactive) | -0.13 (inactive) | 3% (inactive) | -23.2% (inactive)
